# PubChem BioAssay
# “And” between values parts separate entries of the source, which are not always exact repeats. Equal values may be shown once. Results filed as inconclusive are left out. The source made the active and inactive calls. Cut-off read from the data, not from the text of the source, unless noted: active = inhibition above about 80%; inactive = the rest.
# Experiments:
# [1] = viability loss in pontine glioma line – cell-based, SU-DIPG-XVII, MIPE5.0, CellTiter-Glo, qHTS, dose response (AID 1347060; cut-off not given, nearly all actives have AC50 up to about 26 µM;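 for AC50: cells exposed to compound for 48 hours before viability readout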); conditions: CellTiter-Glo ATP luminescence
# [2] = viability loss in pontine glioma line – cell-based, SU-DIPG-XIII, MIPE4.0, CellTiter-Glo, qHTS, dose response (AID 1347061; cut-off not given, nearly all actives have AC50 up to about 37 µM;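 note: cells exposed to compound for 48 hours before readout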); conditions: CellTiter-Glo ATP luminescence
# [3] = viability loss in pontine glioma line – cell-based, JHH-DIPG-1, MIPE4.0, CellTiter-Glo, qHTS, dose response (AID 1347062; cut-off not given, nearly all actives have AC50 up to about 27 µM;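 for AC50: cells exposed to compound for two days before readout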); conditions: JHH-DIPG-1 viability, CellTiter-Glo ATP luminescence
# [4] = viability loss in pontine glioma line – cell-based, SU-DIPG-IV, MIPE4.0, CellTiter-Glo, qHTS, dose response (AID 1347063; cut-off not given, nearly all actives have AC50 up to about 30 µM;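 note: compound exposure lasted 48 hours before the viability readout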); conditions: CellTiter-Glo ATP luminescence
# [5] = JHH-DIPG-1 glioma cell viability, MIPE5.0 library, CellTiter-Glo luminescence, qHTS (AID 1347067; cut-off not given, nearly all actives have AC50 up to about 26 µM;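 note: cells exposed to compound for 48 hours before readout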); conditions: JHH-DIPG-1 glioma viability, CellTiter-Glo ATP luminescence
# [6] = growth inhibition of DIPG cells – cell-based, MIPE5.0 library, qHTS (AID 1347068; cut-off not given, nearly all actives have IC50 up to about 30 µM); conditions: SU-DIPG-XXV viability
# [7] = viability loss with induced miR-34 in A549 – imaging, A549 dox-inducible miR-34, nuclei and caspase counts, primary screen (AID 1347080;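 active = compounds whose cell count with miR-34 switched on is under 0.7 times the count with it off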); conditions: A549 miR-34 inducible, Hoechst nuclei count, 48 h
# [8] = MELAS cybrid and Rieske KO viability enhancers – cell-based, MELAS cybrids, Rieske KO mouse fibroblasts, CellTiter-Glo, primary screen (AID 1508586;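 active = mean z-score across replicates of 1.96 or higher in either the MELAS or the Rieske mutant cell line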;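 note: z relative to plate mean and SD of compound and empty wells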); conditions: low glucose
# [9] = growth inhibition, single agent or in combination, cell-based, chromothripsis tumors, cisplatin or BGB combos (AID 1671449); conditions: LFS_MB_P medulloblastoma cells;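 note: cells exposed for 96 hours; 0% = vehicle DMSO and 100% = killing by high DMSO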
# [10] = growth inhibition, single agent and combos, cell-based, chromothripsis tumors, cisplatin or BGB combos (AID 1671450); conditions: HDN33 neuroblastoma cells, stronger effect = higher value;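 note: cells exposed to compound for four days; 0% = vehicle DMSO and 100% = cell killing by high DMSO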
# [11] = growth inhibition, single agents and combos, ICB984, cell-based, cisplatin or BGB combos, synergistic combos for chromothripsis tumors (AID 1671451; call rule not given here;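 note: cells exposed for 96 hours before readout; 0% = vehicle DMSO and 100% = killing by high DMSO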); conditions: ICB984 medulloblastoma cells, drug combinations, stronger effect = higher value
# [12] = growth inhibition, single agents and combos, HTB85, cell-based, BGB or cisplatin IC20 combos, synergistic combos for chromothripsis tumors (AID 1671453); conditions: HTB85 osteosarcoma cells, drug combinations, stronger effect = higher value;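 note: cells exposed for 96 hours before readout; 0% = vehicle DMSO and 100% = high DMSO killing control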
# [13] = growth inhibition, MDA-MB-436, cell-based, BGB or cisplatin combos, synergistic combos for chromothripsis tumors (AID 1671458; call rule not given here;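 note: cells exposed for 96 hours; 0% = vehicle DMSO and 100% = killing by high DMSO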); conditions: MDA-MB-436 breast carcinoma growth inhibition, drug combinations, stronger effect = higher value
# [14] = BT084 cell growth, single and combined drugs, ICGC_MB145, cisplatin and BGB IC40 combos (AID 1671461); conditions: BT084 medulloblastoma cells, drug combinations, stronger effect = higher value;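 note: cells exposed to drugs for 96 hours; 0% = vehicle DMSO and 100% = high DMSO full killing control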
# [15] = RCMB18 cell growth, single agent and combined, cisplatin and BGB IC40 combos (AID 1671462); conditions: RCMB18 medulloblastoma cells, stronger effect = higher value;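 note: cells exposed to compound for four days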
# [16] = viability loss in pontine glioma line – cell-based, SU-DIPG-XIII, MIPE5.0, CellTiter-Glo, qHTS, dose response (AID 1347064; cut-off not given, nearly all actives have AC50 up to about 23 µM;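 for AC50: cells exposed to compound for 48 hours before the viability read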); conditions: CellTiter-Glo ATP luminescence
# [17] = viability loss in pontine glioma line – cell-based, SU-DIPG-XXV, MIPE5.0, CellTiter-Glo, qHTS, dose response (AID 1347065; cut-off not given, nearly all actives have AC50 up to about 26 µM;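 note: cells exposed to compound for 48 hours before ATP readout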); conditions: CellTiter-Glo ATP luminescence
# [18] = growth inhibition of DIPG cells – cell-based, MIPE4.0 library, CellTiter-Glo luminescence, qHTS (AID 1347066; cut-off not given, nearly all actives have AC50 up to about 30 µM;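 note: cells exposed to compound for 48 hours before readout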); conditions: SU-DIPG-VI viability, CellTiter-Glo ATP luminescence
# [19] = stronger effect = lower value, cell number ratio, induced over uninduced
# [20] = measured here: relative caspase fold change +Dox/-Dox
# [21] = measured here: total cells with miR-34 induction, stronger effect = lower value
# [22] = measured here: total cells without miR-34 induction
# [23] = MELAS cybrid survival, CellTiter-Glo 48 h, stronger effect = higher value
# [24] = Rieske KO mouse fibroblast survival, CellTiter-Glo 72 h
smiles,measurement,setting,value
CN1CCc2c(c3ccccc3n2Cc2ccc(C(=O)NO)cc2)C1,AC50,[1],23.5 µM (active)
same,outcome,[2],inactive
same,AC50,[3],23.5 µM (active)
same,AC50,[4],20.9 µM (active)
same,AC50,[5],20.9 µM (active)
same,outcome,[6],inactive
same,fold change,[7]; [19],0.909 (inactive) and 0.928 (inactive)
same,fold change,[7]; [20],0.692 and 0.727
same,cell count,[7]; [21],8690 and 9370
same,cell count,[7]; [22],9560 and 10100
same,z-score,[8]; [23],-0.421 (inactive) and -0.386 (inactive)
same,z-score,[8]; [24],1.15 and -0.701
same,inhibition,"[9]; at 0.5 µM, stronger effect = higher value",-24.1% (inactive) and -14.7% (inactive)
same,inhibition,"[9]; measured here: combination with BGB IC20, at 0.005 µM",-28.6% and -21.3%
same,inhibition,"[9]; measured here: combination with BGB IC40, at 0.005 µM",-40.9% and -27%
same,inhibition,"[9]; measured here: combination with BGB IC40, at 0.05 µM",-19.2% and -45.3%
same,inhibition,"[9]; measured here: combination with cisplatin, at 0.5 µM, stronger effect = higher value",-23.9% and 9.39%
same,inhibition,"[9]; measured here: combination with cisplatin, at 5 µM, stronger effect = higher value",-11.8% and 7.46%
same,inhibition,"[10]; BGB combo, at 5 µM",2.45% and 27.4%
same,inhibition,[10]; at 0.5 µM,4.53% (inactive) and -0.32% (inactive)
same,inhibition,"[10]; cisplatin combo, at 5 µM",19.6% and 28.9%
same,inhibition,"[10]; measured here: with BGB IC20 combination, at 0.5 µM",-5.55% and 4.06%
same,inhibition,"[10]; measured here: with cisplatin IC20 combination, at 0.5 µM",15% and 5.2%
same,inhibition,"[10]; single agent, at 5 µM",25.9% and 54.8%
same,inhibition,"[11]; BGB IC20 combo, at 0.005 µM",22.3% and -11.7%
same,inhibition,"[11]; BGB IC40 combo, at 0.005 µM",-10.2% and -27.7%
same,inhibition,"[11]; BGB IC40 combo, at 0.05 µM",-9.66% and -9.28%
same,inhibition,[11]; at 0.5 µM,-11.2% (inactive) and -22.9% (inactive)
same,inhibition,"[11]; cisplatin combo, at 0.05 µM",-15.3% and -13.2%
same,inhibition,"[11]; cisplatin combo, at 0.5 µM",-16.4% and -10.9%
same,inhibition,"[11]; cisplatin combo, at 5 µM",-14% and -10.1%
same,inhibition,"[11]; measured here: 5 uM single agent, at 5 µM",-11.5% and -12.4%
same,inhibition,[12]; at 0.5 µM,0.33% (inactive) and -0.18% (inactive)
same,inhibition,"[12]; measured here: with BGB IC20, at 0.5 µM",0.483% and -9.65%
same,inhibition,"[12]; measured here: with BGB IC20, at 5 µM",26.3% and 10.4%
same,inhibition,"[12]; measured here: with cisplatin IC20, at 0.5 µM",-3.56% and 12.2%
same,inhibition,"[12]; measured here: with cisplatin IC20, at 5 µM",24.2% and 27.5%
same,inhibition,"[12]; single agent, at 5 µM",18.4% and 13.9%
same,inhibition,[13]; at 0.5 µM,-13.8% (inactive) and -2.54% (inactive)
same,inhibition,"[13]; measured here: BGB combination, at 0.5 µM",-10.6% and -7.29%
same,inhibition,"[13]; measured here: BGB combination, at 5 µM",-5.66% and 0.993%
same,inhibition,"[13]; measured here: cisplatin combination, at 0.5 µM",-25.1% and 2.46%
same,inhibition,"[13]; measured here: cisplatin combination, at 5 µM",-15.3% and 18.8%
same,inhibition,[14]; at 0.5 µM,2.15% (inactive) and 0.779% (inactive)
same,inhibition,"[14]; cisplatin combination, at 0.5 µM",8.01% and -20.4%
same,inhibition,"[14]; cisplatin combination, at 5 µM",-145% and 19.9%
same,inhibition,"[14]; measured here: BGB IC40 combination 0.05 uM, at 0.05 µM",-20.5% and 21.4%
same,inhibition,"[14]; single agent, at 5 µM",2.48% and 3.3%
same,inhibition,[15]; at 0.5 µM,-9.94% (inactive) and 3.3% (inactive)
same,inhibition,"[15]; cisplatin combo, at 5 µM",1.27% and 18.1%
same,inhibition,"[15]; measured here: BGB IC40 combination, at 0.05 µM",-31.8% and 8.24%
same,inhibition,"[15]; measured here: combination with cisplatin, at 0.5 µM",-21.5% and 43%
same,inhibition,"[15]; single agent, at 5 µM",12.1% and 14.4%
Cc1c(Cn2c(C)nc3c(C(=O)O)cc(N4CCOCC4)cc32)cccc1C(F)(F)F,outcome,[1],inactive
same,outcome,[2],inactive
same,outcome,[3],inactive
same,outcome,[16],inactive
same,outcome,[17],inactive
same,outcome,[18],inactive
same,outcome,[5],inactive
same,outcome,[6],inactive
same,fold change,[7]; [19],0.907 (inactive)
same,fold change,[7]; [20],0.358
same,cell count,[7]; [21],8050
same,cell count,[7]; [22],8880
same,z-score,[8]; [23],-0.351 (inactive)
same,z-score,[8]; [24],0.912
NC(=O)c1cccc2cn(-c3ccc([C@@H]4CCCNC4)cc3)nc12,AC50,[1],8.33 µM (active)
same,outcome,[2],inactive
same,outcome,[3],inactive
same,outcome,[4],inactive
same,outcome,[18],inactive
same,outcome,[5],inactive
CO[C@H]1/C=C/O[C@@]2(C)Oc3c(C)c(O)c4c(O)c(c5c(nc6cc(C)ccn65)c4c3C2=O)NC(=O)/C(C)=C\C=C\[C@H](C)[C@H](O)[C@@H](C)[C@@H](O)[C@@H](C)[C@H](OC(C)=O)[C@@H]1C,AC50,[1],16.6 µM (active)
same,outcome,[2],inactive
same,outcome,[3],inactive
same,AC50,[16],13.2 µM (active)
same,AC50,[17],23.5 µM (active)
same,AC50,[5],14.8 µM (active)
same,z-score,[8]; [23],0.239 (inactive)
same,z-score,[8]; [24],-0.714
